Compound activity as filed in PubChem BioAssay.
A selection: hits, their analogues and other compounds. The true share with any hit is near 10%.
HEK cytotox: HEK 293 cell cytotoxicity. HEK 293 viability, ATP luminescence (CellTiter-Glo), 48-72 h. Potency, µM (series often up to 115 µM), inactives show at the highest dose activity change, negative = cytotoxicity, hits mostly inhibitors. 94,000 compounds, 6.6% hits. AID 1345083; further: on the % scale 0 is the no-effect control and ±100 the full control effect; nearly all actives have a fitted effect of over 60% in size
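qHTS cytotoxicity; HEK 293, 250 cells/well; compound pinned; 48 or 72 hr, 37 degree Celsius, 5% CO2, 95% humidity; CellTiter-Glo, 10 min RT; luminescence (ATP).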
GPT2 inhibitor: GPT2 alanine aminotransferase inhibition | Recombinant GPT2, coupled pyruvate oxidase/HRP Amplex Red fluorescence | Q8TD30 | 100,000 compounds, 0.25% hits | Potency, µM (titrated, usually from 57.7 µM), inactives show at the highest dose activity change, negative = inhibition, most hits filed as inhibitors; further: on the % scale 0 is the no-effect control and ±100 the full control effect; nearly all actives have a fitted effect of over 60% in size
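Recombinant GPT2 (10ng/uL) with 250uM a-KG and 2mM L-alanine, 30 min at room temperature, in HEPES pH 7.5 buffer. Pyruvate detected by pyruvate oxidase/HRP/Amplex Red fluorescence after 30 min in the dark; AOA (50uM) as positive control.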
hNpr1 antagonist: human Npr1 receptor antagonism; Potency, µM (top dose mostly 46.3 µM), for the others: at the highest dose activity change, negative = inhibition, actives largely listed as inhibitors; HEK293 hNpr1 GloSensor cGMP, ANP-stimulated luminescence; 76,000 compounds, 1.6% hits; P16066; AID 1347048; calls by dose curve; further: on the % scale 0 is the no-effect control and ±100 the full control effect; nearly all actives have a fitted effect of over 60% in size
Target sequence (P16066 whole entry, looked up): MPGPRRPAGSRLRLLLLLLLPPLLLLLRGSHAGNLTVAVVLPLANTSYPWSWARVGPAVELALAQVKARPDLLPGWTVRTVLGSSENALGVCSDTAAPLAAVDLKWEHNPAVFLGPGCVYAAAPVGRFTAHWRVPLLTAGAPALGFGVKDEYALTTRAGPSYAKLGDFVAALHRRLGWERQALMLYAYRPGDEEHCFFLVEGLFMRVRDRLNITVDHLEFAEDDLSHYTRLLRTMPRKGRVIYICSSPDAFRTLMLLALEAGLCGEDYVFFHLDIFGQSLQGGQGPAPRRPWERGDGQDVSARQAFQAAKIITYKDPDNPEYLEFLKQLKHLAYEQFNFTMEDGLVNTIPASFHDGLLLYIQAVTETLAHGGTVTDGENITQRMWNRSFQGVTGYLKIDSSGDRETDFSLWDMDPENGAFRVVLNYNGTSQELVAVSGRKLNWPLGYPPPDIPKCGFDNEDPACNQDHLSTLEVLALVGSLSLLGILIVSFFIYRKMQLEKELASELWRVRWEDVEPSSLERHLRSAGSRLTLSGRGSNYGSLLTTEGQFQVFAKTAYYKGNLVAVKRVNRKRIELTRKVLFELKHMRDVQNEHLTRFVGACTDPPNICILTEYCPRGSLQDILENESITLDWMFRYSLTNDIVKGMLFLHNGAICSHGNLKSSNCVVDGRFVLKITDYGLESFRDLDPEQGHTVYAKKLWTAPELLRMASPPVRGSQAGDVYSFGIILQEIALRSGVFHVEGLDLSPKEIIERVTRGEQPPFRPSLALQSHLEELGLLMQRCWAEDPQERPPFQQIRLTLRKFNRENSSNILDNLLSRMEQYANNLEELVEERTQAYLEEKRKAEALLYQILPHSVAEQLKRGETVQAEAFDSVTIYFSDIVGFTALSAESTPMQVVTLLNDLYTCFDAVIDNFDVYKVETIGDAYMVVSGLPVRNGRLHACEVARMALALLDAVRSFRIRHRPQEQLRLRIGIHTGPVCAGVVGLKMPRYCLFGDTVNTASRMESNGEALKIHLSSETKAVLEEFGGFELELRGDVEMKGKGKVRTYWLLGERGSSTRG
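HEK293 cells stably expressing human Npr1 and cGMP GloSensor pGS-40F, loaded 2 h with 2% GloSensor reagent, given compound 30 min at room temperature. Luminescence read before and 20 min after 0.1 nM hNppA.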
FLuc inh-1: Photinus pyralis luciferase inhibition. P08659. purified P. pyralis luciferase, luminescence, biochemical. Potency, µM (series often up to 115 µM), hits mostly inhibitors. 76,000 compounds, 2.5% hits. AID 1347043; further: on the % scale 0 is the no-effect control and ±100 the full control effect; nearly all actives have a fitted effect of over 65% in size
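Purified P. pyralis luciferase (10nM final) in 50mM Tris acetate pH 7.5, 10mM Mg acetate, 0.01% Tween-20, 0.05% BSA with 10uM D-luciferin and 10uM ATP. Compounds titrated qHTS. Luminescence imaged on CCD.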
NIH3T3 tox: kills NIH 3T3 cells. NIH 3T3 viability, CellTiter-Glo ATP luminescence, 48-72 h. Potency, µM (top dose mostly 96.7 µM), for inactives: top-dose activity change, negative = cytotoxicity, hits mostly inhibitors. 94,000 compounds, 4.3% hits. AID 1345082; further: on the % scale 0 is the no-effect control and ±100 the full control effect; nearly all actives have a fitted effect of over 55% in size
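First NIH 3T3 cells are plated at 400 cells/well; next compound is pinned in; then plates incubate 48 or 72 hr at 37 °C; finally CellTiter-Glo is added and luminescence read after 10 min.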
FLuc SDR no ATP: stabilizes firefly luciferase without ATP; shares compounds with FLuc inh-1; Purified FLuc-C-HiBiT, Nano-Glo HiBiT luminescence, no ATP; Potency, µM (series often up to 32.7 µM), without a hit: top-dose activation (signal gain), hits mostly activators; 1,300 compounds, 7.8% hits; further: nearly all actives have a fitted effect of over 55% in size
FLuc SDR ATP: stabilizes firefly luciferase with ATP present; 1,300 compounds, 8.7% hits; purified FLuc-C-HiBiT + ATP, HiBiT complementation luminescence; shares compounds with FLuc inh-1; Potency, µM (top dose mostly 32.7 µM), for the others: at the top dose activation (gain of signal), most hits filed as activators;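 further: signal reports ligand binding via conformational change of the enzyme rather than luciferase catalysis; % of control where 0% means no effect; nearly all actives have a fitted effect of over 55% in size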
FLuc inh-2: firefly luciferase enzyme inhibition | AID 1963320 | purified FLuc-C-HiBiT enzyme, luciferin luminescence | Potency, µM (doses to about 32.7 µM), for inactives: at the highest dose activity change, negative = inhibition, actives largely listed as inhibitors | 1,300 compounds, 42% hits | shares compounds with FLuc inh-1; further: on the % scale 0 is the no-effect control and ±100 the full control effect; nearly all actives have a fitted effect of over 70% in size
Active calls of the source: *; i = inactive; u = inconclusive; x = no result given; [ ] = remark or other dose. Unless noted, the call rests on the fitted dose curve; in most records, active means well fitted curve in the direction sought with a large enough effect; inconclusive means small, poorly fitted or top-dose-only effect, or another doubt; inactive means no such curve, though single readings can be large; an effect the other way counts as inactive or inconclusive. Potency means the concentration at half of the fitted maximal effect.

SMILES	HEK cytotox	GPT2 inhibitor	hNpr1 antagonist	FLuc inh-1	NIH3T3 tox	FLuc SDR no ATP	FLuc SDR ATP	FLuc inh-2
Cc1ccc(NS(=O)(=O)c2ccccc2)c(=O)n1CC(=O)N1CCCCC1	-21%	4%	2%	i	-9%	x	x	x
CCOc1ccc(C(=O)Nc2onc3c2CCCC3)cc1	x	x	x	x	x	u	7µM*	2µM*
Cc1c(CCNC(=O)c2ccc(Br)o2)sc2nc(-c3ccc(Cl)cc3)nn12	x	x	x	x	x	19%	11%	u
CC(=O)NC1(C)CCN(Cc2ccc(Nc3ccccc3)cc2)C1 (configuration not stated)	u	-10%[88.5 µM]	2%[70.6 µM]	u	u	x	x	x
Brc1ccc(-c2nc(-c3ccccn3)no2)o1	x	x	x	x	x	u	u	1.2µM*
CCN1c2cc(C(=O)Nc3ccc4c(c3)OCCO4)ccc2C(=O)N2CCCC21 (configuration not stated)	u	i	-8%	5µM*	u	27%	16%	u
COc1ccc(N2Cc3c(ncnc3N3CCN(Cc4ccccc4)CC3)N(C)CC2=O)cc1	-4%	1%	9%	i	-27%	x	x	x
Cc1noc(C)c1[S+](=O)([O-])N1CCN(Cc2ccccc2-c2ccccc2F)CC1	u	i	x	x	u	x	x	x
CCCCCc1nn2cc(-c3ccccc3)nc2s1	x	x	x	x	x	u	u	0.62µM*
O=C(Nc1ccccc1)c1nc2c(o1)CCN(Cc1ccccn1)CC2	u	-7%[88.5 µM]	u	4µM*	u	26%[49.3 µM]	u	u
COc1ccc(C2(C(=O)N3CCCN(C)c4ccccc43)CC2)cc1	u	i	-5%	i	u	x	x	x
N#Cc1c(-n2ncnc2-c2cccc(Cl)c2)sc2c1CCCCC2	x	x	x	x	x	29%	u	2µM*
COc1ccccc1CNC(=O)C1CCN(C(=O)c2ncn3c2COC(c2ccccc2)C3)CC1 (configuration not stated)	-4%	-3%	-3%	13µM*	i	11%	u	6.2µM*
CC(=O)Nc1ccc(CN2CCCC(c3nc4ccc(F)cc4c(=O)[nH]3)C2)cc1 (configuration not stated)	u	i	3%	i	u	x	x	x
O=C(Nc1ccc(F)cc1)c1cc2cccnn2n1	u	i	4%[70.6 µM]	14µM*	u	25%[49.3 µM]	19%[49.3 µM]	u
Cc1ccc(C2=CC(c3ccccc3C)n3c(nc4ccccc43)N2)cc1 (configuration not stated)	x	x	x	x	x	u	u	4.4µM*
O=C(NCc1cccc(Cl)c1)c1cn2cc(-c3ccc(C(F)(F)F)cc3)sc2n1	45µM*	-7%	x	x	22µM*	x	x	x
COc1ccc(CN2C[C@H](O)C[C@H]2c2nc(-c3ccc(OC)cc3)no2)cc1	u	1%[88.5 µM]	u	11µM*	-30%[174 µM]	-1%[49.3 µM]	1%[49.3 µM]	u
CCNC(=O)OC1CCN(C(=O)Cc2ccc(F)cc2)CC(=O)N(C)c2ccccc21 (configuration not stated)	-1%	x	x	x	u	x	x	x
COC[C@H]1C[C@H]2C[C@@H](Oc3ccccn3)[C@H](N(C)CCc3ccc(OC)c(OC)c3)[C@]2(O)CO1	0%[57.5 µM]	-8%[27.3 µM]	x	x	u	x	x	x
CNC(=O)c1cc(C)nc2onc(C3CCCN3C(=O)c3ccccc3F)c12 (configuration not stated)	-1%	x	x	x	-23%	x	x	x
Cc1nnc(-c2cc(N3CCN(c4ccccn4)CC3)ccn2)n1-c1ccccc1	u	-6%[88.5 µM]	-2%[70.6 µM]	i	u	x	x	x
Cc1ccc(-c2cc(C(=O)N3CCN(Cc4ccccc4)CC3)c3cnn(C)c3n2)c(C)c1	u	2%	x	x	u	x	x	x
Cc1ccc(C(=O)N2CCN(C(=O)c3cccc(-c4ccccn4)c3)CC2)cc1	u	i	x	x	-25%	x	x	x
O=C1c2cnc(-c3cccc(C(F)(F)F)c3)nc2OCCN1CC1CC1	u	5%[88.5 µM]	u	3.2µM*	u	u	u	9µM*
SMILES	HEK cytotox	GPT2 inhibitor	hNpr1 antagonist	FLuc inh-1	NIH3T3 tox	FLuc SDR no ATP	FLuc SDR ATP	FLuc inh-2
Cc1ccsc1C(=O)N1CCN(C(=O)c2nnn3c2COC(c2ccc(Cl)cc2)C3)CC1 (configuration not stated)	u	i	u	i	u	x	x	x
COC1CCN(CC2CCCCCN2C(=O)CCCc2ccccc2)CC1 (configuration not stated)	u	-21%	-12%	i	u	x	x	x
COc1ccc(CC(=O)N2CCC(Oc3nccnc3N(C)C)C2)cc1 (configuration not stated)	-14%	i	6%	u	i	x	x	x
C=CCOCC(O)CN1CCC(=O)N(Cc2ccccc2)Cc2cc(F)ccc21 (configuration not stated)	u	x	x	x	-29%	x	x	x
Cc1ccc2nc(-c3ccc(NC(=O)Cc4ccccc4)cc3)sc2c1	x	x	x	x	x	13%	14%	u
CNC(=O)c1cccc(-c2cnc(NC(=O)Cc3ccccc3)c3c2CCO3)c1	u	-5%[88.5 µM]	8.9µM*	0.45µM*	u	11µM*	u	3.2µM*
c1c(-c2nc(C3CCOC3)no2)sc2c1CCCC2 (configuration not stated)	u	i	8.9µM*	0.63µM*	u	21%	u	5.6µM*
O=C1CC2(CCN(Cc3ccccc3)CC2)Oc2cc(Cl)ccc21	u	i	-9%	u	u	x	x	x
COc1ccc(CNC(=O)Nc2cccc(-c3ccc(N4CCCCC4)nn3)c2)cc1	u	i	8.9µM*	0.25µM*	u	2µM*	u	0.5µM*
O=C1c2cnc(-c3ccsc3)nc2OCCN1c1ccccc1	u	-9%[88.5 µM]	-5%[70.6 µM]	7.1µM*	u	u	u	u
Cc1ccc(-c2ccc3nnc(CNC(=O)COc4ccccc4)n3n2)cc1C	u	i	3%	i	-27%	x	x	x
Cc1noc(-c2cn(C3CCN(C(=O)c4ccc(F)c(Cl)c4)CC3)nn2)n1	-14%	i	-1%	i	u	x	x	x
COc1ccc(-c2cccc(C(=O)N3CCN(C(C)=O)CC3)c2)nn1	-14%	x	x	x	-14%	x	x	x
Cc1ccc(C(=O)N2CCC(n3cc(-c4nc(-c5ccccc5)no4)nn3)C2)s1 (configuration not stated)	u	i	u	i	-13%	x	x	x
Cc1cc(C)c(C#N)c(-c2ccc(C(C)N3CCOCC3)cc2)n1 (configuration not stated)	u	2%	u	i	u	x	x	x
COc1ccc(-c2ccc3ncc(Nc4ccccc4OC)n3n2)cn1	u	i	-2%[70.6 µM]	i	u	x	x	x
CNC(=O)c1cn2c(n1)CN(S(=O)(=O)c1cccc(OC)c1)CC2	i	-2%	x	x	-9%	x	x	x
